Compound activity (PubChem BioAssay)
Rows were chosen to be rich in hits. Some 2.4% of all compounds tested hit in one or more screens of this group.
Pol beta inh = blocks human DNA polymerase beta activity; P06746; Pol beta primer extension/strand displacement, fluorescence kinetic; Potency, µM (top dose mostly 114 µM), most hits filed as inhibitors; 340,000 tested, 1.3% active
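Reaction started by 50 nM substrate onto compound-treated Pol beta (10 nM, 15 min preincubation, room temperature); plates read at 0 min and 10 min. Normalized concentration-effect data fitted by four-parameter Hill equation.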
Pol eta inh-1 = blocks human DNA polymerase eta activity; Q9Y253; recombinant Pol eta, fluorescent DNA replication assay; Potency, µM (top dose mostly 114 µM), most hits filed as inhibitors; 390,000 tested, 1.2% active; AID 588591
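Fluorescent replication assay: 50 nM final substrate added after a 15 min room-temperature compound preincubation with 10 nM enzyme. Signal taken at 0 min and again at 10 min.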
GLS inh = glutaminase GLS (human) inhibition; GLS enzymatic activity, qHTS titration; 410,000 tested, 0.21% active; AID 624170; Potency, µM (top dose mostly 45.5 µM), hits mostly inhibitors
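Glutamate formation by hKGA was monitored fluorometrically using coupled glutamate oxidase, HRP and Amplex Red. Substrate was added as 1 mM L-glutamine solution; incubation was 30 min at RT after an initial read.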
Pol iota inh = blocks human DNA polymerase iota activity. 390,000 tested, 1% active. Potency, µM (doses to about 115 µM), actives largely listed as inhibitors. Pol iota fluorescent replication assay, 10 min. Q9UNA4
Target sequence (Q9UNA4 whole entry, looked up): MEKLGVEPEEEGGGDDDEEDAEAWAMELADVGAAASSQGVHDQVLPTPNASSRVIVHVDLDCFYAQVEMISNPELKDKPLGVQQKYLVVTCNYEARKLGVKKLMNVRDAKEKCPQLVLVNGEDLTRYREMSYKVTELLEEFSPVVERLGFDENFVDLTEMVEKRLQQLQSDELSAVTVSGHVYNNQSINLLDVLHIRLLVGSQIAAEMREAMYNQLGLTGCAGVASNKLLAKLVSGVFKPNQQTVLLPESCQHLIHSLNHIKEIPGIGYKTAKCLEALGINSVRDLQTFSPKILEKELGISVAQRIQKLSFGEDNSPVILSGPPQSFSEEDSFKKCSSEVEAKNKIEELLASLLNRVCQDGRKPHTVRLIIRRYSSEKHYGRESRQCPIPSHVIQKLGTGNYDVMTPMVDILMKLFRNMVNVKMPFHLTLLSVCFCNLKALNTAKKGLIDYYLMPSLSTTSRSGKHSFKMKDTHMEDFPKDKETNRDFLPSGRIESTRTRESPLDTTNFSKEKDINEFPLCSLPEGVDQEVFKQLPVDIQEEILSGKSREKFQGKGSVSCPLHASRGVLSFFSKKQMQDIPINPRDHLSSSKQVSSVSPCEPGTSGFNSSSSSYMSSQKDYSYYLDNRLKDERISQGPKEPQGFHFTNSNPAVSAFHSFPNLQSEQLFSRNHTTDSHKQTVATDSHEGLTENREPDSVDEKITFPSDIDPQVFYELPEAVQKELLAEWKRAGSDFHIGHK
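Fluorescent replication assay read twice, at 0 min and 10 min after adding 50 nM (final) substrate. Enzyme (10 nM) and compounds were first incubated 15 min at room temperature; enzyme-free buffer wells were negative controls.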
APE1 inh = inhibitors of human APE1 endonuclease | P27695 | recombinant APE1, TAMRA/BHQ-2 abasic DNA cleavage fluorescence | Potency, µM (series often up to 65.8 µM), actives largely listed as inhibitors | 350,000 tested, 0.35% active | AID 2517; also: nearly all actives have a fitted effect of over 55% in size
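Readout is kinetic fluorescence (ex 525, em 598 nm) from cleavage of 50 nM TAMRA/BHQ-2 THF abasic duplex by 0.75 nM APE1, compound added 15 min beforehand at RT.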
Pol kappa inh-1 = blocks human DNA polymerase kappa activity. 400,000 tested, 0.53% active. purified Pol kappa, fluorescent DNA synthesis assay, 10 min. Potency, µM (top dose mostly 107 µM), usual class: inhibitors. Q9UBT6
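First, compounds were pin-transferred onto 10 nM Pol kappa. After 15 min at room temperature, substrate was added to 50 nM final. Fluorescence was then measured kinetically at 0 and 10 min.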
TbPGK inh = blocks T. brucei phosphoglycerate kinase | Potency, µM (doses to about 57.5 µM), usual class: inhibitors | TbPGK coupled GAPDH assay, Kinase-Glo luminescence | shares compounds with Pol kappa inh-1 | 500 tested, 79% active; also: nearly all actives have a fitted effect of over 65% in size
POLI cherry-pick = Inhibitors of human DNA polymerase iota, confirmation; shares compounds with Pol kappa inh-1; Pol iota primer extension, TAMRA/BHQ fluorescence; Potency, µM, hits mostly inhibitors; 1,500 tested, 77% active; AID 720496
GALK inh confirm = confirmation of human galactokinase (GALK) inhibitors; 150 tested, 70% active; AID 2015; shares compounds with Pol eta inh-1; purified GALK, Kinase-Glo ATP depletion luminescence; Potency, µM (titrated, usually from 115 µM), hits mostly inhibitors
Redox cycling = counter-screen for GALK inhibitors: redox cycling H2O2 generation; Potency, µM (doses to about 115 µM), hits mostly inhibitors; 150 tested, 40% active; Phenol red-HRP H2O2 redox cycling, absorbance 600 nm; shares compounds with Pol eta inh-1
HEK293 viability = counter-screen for GALK inhibitors: HEK293 cell cytotoxicity. shares compounds with Pol eta inh-1. HEK-293 viability, ATP luminescence (CellTiter-Glo), 24/48 h. Potency, µM (series often up to 46.1 µM), hits mostly inhibitors. 170 tested, 10% active. AID 2547
Pol kappa inh-2 = Pol kappa (human) inhibition, cherry-pick confirmation. Potency, µM, usual class: inhibitors. purified Pol-kappa, fluorescent strand-displacement substrate. AID 720501. 920 tested, 76% active. shares compounds with Pol eta inh-1
Pol eta inh-2 = confirmation of human DNA polymerase eta inhibitors; shares compounds with Pol eta inh-1; Pol eta primer extension, TAMRA/BHQ fluorescence, 10 min; Potency, µM, usual class: inhibitors; 2,600 tested, 64% active; AID 720502
Numbers stand for hits; n = inactive; u = inconclusive; x = not tested or not shown. Calls follow the shape of the dose curve; as a rule, active = well fitted curve in the direction sought with a large enough effect; inconclusive = small, poorly fitted or top-dose-only effect, or another doubt; inactive = no such curve, though single readings can be large; an effect the other way counts as inactive or inconclusive.

SMILES | Pol beta inh | Pol eta inh-1 | GLS inh | Pol iota inh | APE1 inh | Pol kappa inh-1 | POLI cherry-pick | Pol eta inh-2 | others
CC(C)(C)NC(=O)C(c1ccc(F)cc1)N(CC1CCCO1)C(=O)c1csnn1 (stereo unspecified) | n | n | n | u | n | n | x | x
Cc1ccc(-c2cc(C(F)(F)F)c(C#N)c(=O)[nH]2)cc1 | n | n | n | n | n | n | x | x
COc1cc(C2c3c([nH]c(=O)[nH]c3=O)Nc3ccc4ccccc4c32)cc(OC)c1OC (stereo unspecified) | n | 79µM | u | 18µM | n | 25µM | 42 | 60
O=C(O)c1ccc(N=Nc2c(O)ccc3ncccc23)cc1 | 5.01µM | 2.82µM | n | 3.98µM | n | 28.2µM | 33.6 | 15.1 | Pol kappa inh-2=10.6
Cc1c(Cl)cccc1NS(=O)(=O)c1ccc2c(c1)C1C=CCC1C(c1ccc(C(=O)O)cc1)N2 (stereo unspecified) | 22µM | 2µM | n | u | n | 2.8µM | 38 | 6.7
CCOCCCNC(=S)NCCCNc1nc2c(C)c(C)ccc2cc1C#N | n | u | n | n | n | n | x | x
O=S(=O)(c1cccs1)N1CCN(c2ccnc3cc(Cl)ccc23)CC1 | n | n | n | n | n | n | x | x
COc1cc(NS(=O)(=O)c2ccc(NC(=S)NC(=O)/C=C/c3ccco3)cc2)ncn1 | 17.8µM | 2.24µM | u | u | u | 7.08µM | 16.8 | 4.26 | TbPGK inh=4.61µM
CC1(C(=O)NS(=O)(=O)C2CC2)CCN(C(=O)c2ccc3ccccc3n2)C1 (stereo unspecified) | x | x | n | x | x | x | x | x
NC(=O)C1CCN(C2=C(Cl)C(=O)c3ccccc3C2=O)CC1 | u | 6.31µM | n | 2.82µM | n | n | 42.3 | 21.3 | GALK inh confirm=18.8µM;Redox cycling=23.7µM;HEK293 viability=u
CCc1ccccc1N1C(=O)N(Cc2cccc(Cl)c2)c2ccccc2S1(=O)=O | n | n | n | n | x | n | x | x
O=C(c1cccc(NS(=O)(=O)c2cccc(F)c2)c1)N1CCN(c2ccccc2)CC1 | n | n | n | n | n | n | x | x
C#CCOCCOCCOCCNc1nc(N2CCN(C(=O)[C@H]([C@@H](C)CC)n3cc([C@@H](N)CC(C)C)nn3)CC2)nc(N2CCN(C(=O)[C@H](CCCCN)n3cc([C@@H](N)C(C)CC)nn3)CC2)n1 (stereo partly specified) | n | n | n | u | n | n | x | x
Cc1cc(C)c2c(c1)NC(C(=O)O)C1CC=CC21 (stereo unspecified) | u | 11.2µM | 10µM | 12.6µM | n | 25.1µM | 26.7 | 23.9 | Pol kappa inh-2=6.7
CCN(CC(=O)Nc1c(F)cccc1F)C(=O)c1ccc(=O)n(Cc2ccccc2)n1 | n | n | n | n | n | n | x | x
CN(C)c1ccc(-c2ccc3c(=O)c4ccccc4n(C)c3c2)cn1 | u | 20µM | n | u | n | n | u | u
CCCSc1nc(C)c(-c2csc(C(C#N)=C3CCCC3)n2)cc1C#N | n | 44.7µM | n | u | u | u | 67 | 33.8
Cc1nn(C)c2c1c(C(F)(F)F)cc(=O)n2C(C)C(=O)NCc1ccccc1Cl (stereo unspecified) | n | n | n | n | x | n | x | x
